# Measured values taken from PubChem BioAssay AID624256 (NMMLSC, 2012).
# Among all 360,000 compounds or so, about 3,700 (1%) were called active. Another 2% or so got no clear call; they are omitted.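 Rule for the calls: active = normalized GFP-positive differentiation at or above the plate's own cutoff, the solvent-only control mean plus 3 SD; inconclusive = no clear call, values can overlap the other calls; inactive = the rest.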 This excerpt belongs to a sample that is enriched for actives.
# Experiment: HoxA9-arrested leukemia cell differentiation promoters – flow cytometry, MLPCN library, primary screen (AID 624256);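 for GFP+ MAC1+ double positive: cells exposed to compound for four days before flow analysis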;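 for normalized GFP-positive differentiation: cells exposed to compound for four days before flow analysis; 0% = DMSO wells and 100% = fulvestrant positive control at 5 µM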
# Conditions: ER-HoxA9 myeloid progenitors, lysozyme-GFP differentiation, at 10 µM; GFP+ MAC1+ double positive: measured here: differentiation confirmed by MAC1 staining, stronger effect = higher value; normalized GFP-positive differentiation: stronger effect = higher value
Compound,GFP+ MAC1+ double positive,outcome,normalized GFP-positive differentiation
Nc1nc2ncccn2c1-c1ccccc1,2.1%,inactive,–
Nc1ccc(C(=O)Nc2ccccc2N)cc1,1.3%,–,21.2% (active)
CCc1ccc([C@@H]2CC(=O)[C@@H]3CN(S(=O)(=O)c4ccc(C)cc4)[C@H](c4ccc(Cl)cc4)C[C@@H]3N2S(=O)(=O)c2ccc(C)cc2)cc1,1.2%,inactive,–
Cc1ccc(S(=O)(=O)c2nc(NCCCn3ccnc3)sc2Cl)cc1,0.5%,inactive,–
CN(CC(=O)Nc1ccc(Cl)c(C(F)(F)F)c1)C(=O)CCC(=O)c1ccccc1,1%,inactive,–
CC1(C(=O)NS(=O)(=O)c2ccccc2)CCN1C(=O)c1ccccc1 (stereo unspecified),0.9%,inactive,–
CCCNC(=O)C1(C)CCN(C(=O)c2cc(F)ccc2C)C1 (stereo unspecified),1.2%,inactive,–
O=C(c1ccc(C(F)(F)F)cc1)N1CCC(=O)N([C@H](COCc2ccccc2)Cc2ccccc2)CC1,0.6%,inactive,–
COc1ccccc1CNC(=O)C1CCN(S(C)(=O)=O)CC1,0.7%,inactive,–
Nc1ccc(C(=O)N2CCN(S(=O)(=O)c3ccc(Cl)cc3)CC2)cc1[N+](=O)[O-],0.1%,inactive,–
CCOC(=O)c1cc(-c2nnc(-c3cc(OC)c(OC)c(OC)c3)o2)c(C)nc1C,0.3%,inactive,–
OC(c1ccc(Cl)c(F)c1)c1ncc(-c2ccccc2Cl)[nH]1 (stereo unspecified),1.3%,inactive,–
COc1cc(/C=C2/C(=O)NN(c3cccc(Cl)c3)C2=O)cc(Br)c1O,11.4%,–,287% (active)
O=C(NCCS(=O)(=O)N1CCN(c2ccccc2F)CC1)c1ccc(Br)o1,2.9%,inactive,–
CCOC(=O)C1=C(CN2CCc3ccccc32)NC(=O)NC1c1cc(C)ccc1C (stereo unspecified),0.5%,inactive,–
N#C/C(=C\c1ccc(N2CCOCC2)o1)C(=O)N1CCOCC1,0.4%,inactive,–
CC(C)n1cnc2c(NCc3ccccc3)cc(OCC3CCN(C)CC3)cc21,8.3%,–,28.4% (active)
O=C(Nc1ccc(F)cc1)C(CCc1ccccc1)N1CCN(CC(=O)N2CCCC2)CC1 (stereo unspecified),1.3%,inactive,–
O=S1(=O)CCN2C(=N1)SC1=C2CCN(Cc2ccccc2)C1,0.5%,inactive,–
Cc1cc(NC(=O)CSc2nc(C(C)C)nc3sc4c(c23)CCC(C)C4)no1 (stereo unspecified),6.9%,–,29.7% (active)
Cc1ccc(-c2nc(C#N)c(NCCCn3ccnc3)o2)cc1,2.5%,–,10.9% (active)

Compound,GFP+ MAC1+ double positive,outcome,normalized GFP-positive differentiation
O=C(Cc1ccccc1)Nc1ccc(C(=O)Nc2ccccc2C(=O)O)cc1,1.7%,inactive,–
Cc1ccc(Oc2nc3ccccc3n3c(C)nnc23)cc1,5.3%,inactive,–
O=C(O)c1ccc(NN=CC2=C(N3CCOCC3)/C(=C/c3ccccc3)CC2)cc1,0.1%,inactive,–
COC(=O)C1C(=O)c2c([nH]c(C(=O)OCCSC)c2C)CC1C (stereo unspecified),3.1%,inactive,–
COc1ccc(C(C(=O)Nc2c(C)cccc2C)N2CCN(c3ccc(C)cc3)CC2)cc1 (stereo unspecified),2%,inactive,–
O=C(Nc1ccc(Cl)cc1)c1csc([C@H]2C[C@H](O)[C@@H](CO)O2)n1,0.4%,inactive,–
CCOC(=O)c1c(-c2ccc(C)cc2)csc1/N=C(\C)C1=C(O)c2ccccc2C1=O,10.3%,–,142% (active)
Cc1ccc(-c2cnc(C(O)c3cccc(C)c3C)[nH]2)cc1 (stereo unspecified),0.9%,inactive,–
O=C(CN(c1ccccc1)S(=O)(=O)c1ccc(Cl)cc1)Nc1ccccc1C(=O)N1CCCC1,17.3%,–,34.3% (active)
CCOC(=O)CNC(=O)c1nn(-c2cccc(OC)c2)c(=O)c2ccccc12,0.7%,inactive,–
O=C(NCCN1CCOCC1)c1ccccc1N1C(=O)[C@@H]2Cc3c([nH]c4ccccc34)C(c3cccc(Cl)c3)N2C1=O (stereo partly specified),2.3%,inactive,–
COc1c(C(=O)N2CCCC2)ccc2ccccc12,0.8%,inactive,–
COc1ccc(CN2CCC(C)(Oc3cccc(F)c3)C2)c2ccccc12 (stereo unspecified),0.4%,inactive,–
COc1ccc(/C=C/C(=O)c2c(O)cc(OC)cc2OC)cc1,1.7%,inactive,–
CCc1nc2c(OCCOc3ccc(F)cc3)cccn2c1N(C)C(=O)c1ccccc1F,0.6%,inactive,–
FC(F)(F)Oc1ccccc1C(c1nnnn1C1CCCCC1)N1CCN(C/C=C/c2ccccc2)CC1 (stereo unspecified),1.6%,inactive,–
CNc1nc2c(C)cccn2c(=O)c1C=Nc1ccc(OC)cc1,0.6%,inactive,–
COc1cccc(-c2nc3n(n2)C(c2ccccc2Cl)C(C(N)=O)=C(C)N3)c1 (stereo unspecified),1.5%,inactive,–
O=C(Nc1cccc(Cc2ccccc2)c1)Nc1ccc2nc([C@@H]3O[C@H](CO)[C@@H](O)[C@H](O)[C@H]3O)[nH]c2c1,2.9%,inactive,–
Cc1ccc(C)c(S(=O)(=O)N2CCN(C(=O)Nc3ccccc3)CC2)c1,0.3%,inactive,–
CCOc1ccc(CCN2C(=S)N([C@@H](CC(C)C)CN3CCC[C@@H]3CN3C(=S)NC[C@@H]3Cc3ccc(O)cc3)C[C@@H]2Cc2ccc(O)cc2)cc1,0.7%,inactive,–

Compound,GFP+ MAC1+ double positive,outcome,normalized GFP-positive differentiation
OC(c1cc(Cl)cc(Cl)c1)c1ncc(-c2ccccc2C(F)(F)F)[nH]1 (stereo unspecified),1.7%,inactive,–
CCCOC(=O)c1[nH]c2c(c1C)C(=O)CC(c1cc(OC)c(OC)c(OC)c1)C2 (stereo unspecified),8.6%,–,37% (active)
COC(=O)c1c(-c2ccc(C)cc2)csc1N,2%,inactive,–
CC(C)OC(=O)CC(=O)CC(O)c1cccc([N+](=O)[O-])c1 (stereo unspecified),3.1%,inactive,–
COc1cccc(/C=C2\SC(=S)N(CCCC(=O)N3CCOCC3)C2=O)c1,2.7%,–,19% (active)
CCOC(=O)[C@]12CCCC=C1N(CCC1=CCCCC1)C(=O)[C@H](CC(=O)N1CCCCC1)C2,3%,inactive,–
O=C(C[C@H]1CC[C@H]2[C@@H](COC[C@H](O)CN2C(=O)c2ccccn2)O1)N1CCN(c2ccccc2)CC1,2.6%,inactive,–
CC(C)CNC(=O)C1(C)CCCN1C(=O)CSc1ccccc1 (stereo unspecified),1.4%,inactive,–
O=S1(=O)CC(N2CCN(c3ccccn3)CC2)CN1Cc1ccc(F)cc1 (stereo unspecified),0.9%,inactive,–
CCCCOCCCNC(=O)C[C@@H]1C[C@@]2(C(=O)OC)CCCCC=C2N(CCC2=CCCCC2)C1=O,1.3%,inactive,–
Fc1ccc(-c2ccc(NCCN3CCOCC3)nn2)cc1,0.2%,inactive,–
CCCc1nc2ccccc2n1C(C)C(=O)NC(C)(C)C (stereo unspecified),3.7%,inactive,–
CC#CC[N+](C)(C)CCCCCC,1.6%,–,19.3% (active)
O=C(NNc1c2ccccc2nc2ccccc12)c1cc2ccccc2cc1O,2.5%,–,28.5% (active)
OC(c1nc2ccc(F)cc2[nH]1)C(O)c1nc2ccc(F)cc2[nH]1 (stereo unspecified),0.4%,inactive,–
CCCCCc1c(-c2cccc(Br)c2)ncn1CCc1ccccc1OC,1%,inactive,–
O=c1c(F)cn(C2CCCO2)c(=O)n1Cc1ccccc1Cl (stereo unspecified),11.2%,inactive,–
CCN1C(=O)[C@@H]2[C@@H]3CN(S(=O)(=O)c4ccccc4C)[C@@H](c4ccc(Cl)cc4)[C@@H]3C(=O)C[C@@H]2C1=O,0.5%,inactive,–
CCOC(=O)c1ccc(-c2ccc3ncnc(N(C)Cc4sccc4C)c3c2)o1,2%,inactive,–
Nc1cc(=O)n(Cc2ccccc2)c(=O)n1Cc1ccccc1,1.4%,inactive,–
CC1(C(=O)OCC(=O)Nc2ncc(Cl)cc2Cl)CC1(Cl)Cl (stereo unspecified),0.3%,inactive,–

Compound,GFP+ MAC1+ double positive,outcome,normalized GFP-positive differentiation
COc1ccc(N2c3ccccc3CN(Cc3ccccc3)[C@@H](C)[C@H]2Cc2ccc(-c3ccccc3)cc2)cc1,3%,inactive,–
COc1cc(N=Cc2c(O)[nH]c3ccccc23)cc(OC)c1OC,16.7%,–,15.8% (active)
Cc1nc2c(OCc3ccc(Cl)cc3Cl)cccn2c1N(C)CC1CC1,0.6%,inactive,–
O=C(N/N=C/c1ccccc1O)/C(=C/c1ccccc1)CCO,4.1%,–,31.5% (active)
O=[N+]([O-])c1ccc(CN2CC(N3CC=CC3)CS2(=O)=O)cc1 (stereo unspecified),0.8%,inactive,–
CC(NC(=O)COC(=O)c1ccc(Cl)cc1O)c1ccc(F)cc1 (stereo unspecified),6.2%,–,140% (active)
NCCCCC(C(=O)O)N(C(=O)OCc1ccccc1)C(=O)OCc1ccccc1 (stereo unspecified),0.9%,inactive,–
CC(=O)Nc1cncc(-c2ccccc2CO)n1,0.4%,inactive,–
Cc1cc(O)c(C2(O)C(=O)Nc3ccccc32)cc1C (stereo unspecified),0.4%,inactive,–
CC1(C(=O)NCc2ccccc2)CN(S(C)(=O)=O)CC(=O)N1CC(F)(F)F (stereo unspecified),1.4%,inactive,–
O=C(O)Cc1ccc(NCc2ccccc2Cl)cc1,0.6%,inactive,–
COC(=O)COc1ccc2c(c1C)O/C(=C\c1ccco1)C2=O,0.6%,inactive,–
Cc1nc2c(OCc3cccc(Cl)c3)cccn2c1N(C)CC1CC1,0.4%,inactive,–
O=C(N/N=C/c1ccccc1O)C1CCCC1,0.3%,inactive,–
O=C(Cc1cccs1)NCc1cccc(C(F)(F)F)c1,3.5%,–,341% (active)
CC(C)(C)C1CCC(=O)N2CCC[C@]2(c2ccccc2)C1 (stereo partly specified),1%,inactive,–
COc1cccc(-c2ccc3c(c2)N(Cc2ccccc2OC)C(=O)C(C)S3)c1 (stereo unspecified),0.8%,inactive,–
CCCc1cc(-c2n[nH]c(=S)n2Cc2ccccc2)cs1,5.8%,inactive,–
COc1ccccc1CN1CCCC(N2CCN(c3ccc(F)cc3)CC2)C1 (stereo unspecified),0.5%,inactive,–
CCCCCc1c(Cc2ccccc2)ncn1CCc1ccccc1OC,3.9%,inactive,–
